Consider 5 compounds from PubChem BioAssay.

For assay [1], the system named is Plasmodium falciparum Sir2 (PF13_0152, Sir2A). The assay is described as follows: Plasmodium falciparum Sir2A binding compounds – biochemical, small-molecule microarray, 635 nm fluorescence, primary screen (AID 1098).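 Also: score merges spot fluorescence intensity with its signal-to-noise ratio.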 The following applies: fluorescence 635 nm, higher = more signal.
Assay [2] in a line: probe aDKK1 binding to arrayed compounds – biochemical, biotinylated probe, 635/667 nm fluorescence, primary screen (AID 1099).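 Also: score merges 667nm spot fluorescence with signal to noise across triplicate slides.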 The following applies: small-molecule microarray, higher = more signal.
Assay [3] is described as follows: probe aCHRDL2 binding to arrayed compounds – biochemical, biotinylated probe, 635/667 nm fluorescence, primary screen (AID 1100). The following applies: small-molecule microarray, higher = more signal.
The nature of assay [4]: change in splice reporter luminescence, either direction, cell-based, HEK293, spliceosome inhibition project, primary screen (AID 1101).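 Also: HEK293 cells carrying a splicing-competent luciferase reporter gene; test concentration not given here.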 The following applies: HEK293 splicing luciferase reporter, 24 h, higher = more signal, called active from +8 up or from −8 down. In general terms: Reporter assays use an easily measured gene product as a stand-in for the process of interest.

Assay [5] has as its target Fibroblast growth factor 10 (Homo sapiens) (UniProt O15520). Description: compounds binding fibroblast growth factor 10 – biochemical, small-molecule microarray, 635 nm fluorescence, primary screen (AID 1102). The following applies: FGF10 binding, fluorescence 635 nm, higher = more signal.
Assay [6] concerns glycogen synthase kinase-3 (GSK3A per assay name; protocol says GSK3B). Description: compounds binding glycogen synthase kinase-3 – biochemical, small-molecule microarray, 635 nm fluorescence, GSK3A, primary screen (AID 1103). Also: the record names both GSK3A and GSK3B. The following applies: fluorescence 635 nm, higher = more signal.
In assay [7] the target is Epidermal growth factor receptor (Homo sapiens) (UniProt P00533). Description: compounds binding epidermal growth factor receptor – biochemical, small-molecule microarray, 635 nm fluorescence, primary screen (AID 1104).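 Also: score merges 667 nm emission intensity with spot signal to noise over triplicate slides.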 The following applies: EGFR binding, higher = more signal.
For assay [8], the target named is Follistatin-related protein 3 (Homo sapiens) (UniProt O95633). The assay is described as follows: compounds binding follistatin-related protein 3 – biochemical, small-molecule microarray, 635 nm fluorescence, primary screen (AID 1105).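 Also: score merges emission near 667 nm and signal to noise per printed spot across three slides.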 The following applies: FSTL3 binding, higher = more signal.
Assay [9] has as its target Dickkopf-related protein 1 (Homo sapiens) (UniProt O94907). The assay is described as follows: small molecules binding DKK1 protein – biochemical, small-molecule microarray, 635 nm fluorescence scan, primary screen (AID 1106).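 Also: score merges emission near 667 nm with signal to noise over three replicate slides.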 The following applies: higher = more signal.
The test system of assay [10] is Inhibin beta A chain (activin A). Description: small molecules binding activin A – biochemical, small-molecule microarray, 635 nm fluorescence scan, primary screen (AID 1107).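 Also: mouse activin A protein probed at 4.33 µg/mL on printed slides; score merges bound-protein fluorescence near 667 nm with spot signal-to-noise.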 The following applies: INHBA, higher = more signal.
In assay [11] the test system is Human papillomavirus type 1a protein E7 (residues 44-93). The assay is described as follows: small molecules binding HPV E7 44-93 – biochemical, small-molecule microarray, residues 44-93, 635 nm fluorescence, primary screen (AID 1108).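 Also: E7 fragment applied at 1 µg/mL in TBST for 1 h at 4 C; score combines spot fluorescence with its signal to noise ratio.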 The following applies: fluorescence 635 nm, higher = more signal.
Assay [12] in a line: hepatitis C replication reporter changes, two-sided – Huh7 cells, luciferase reporter, HCV replication inhibitor project, primary screen (AID 1109).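 Also: huh7 hepatoma cells harbouring a luciferase neomycin HCV replicon reporter; luciferase luminescence as measure of HCV replicon replication; test concentration not given here.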 The following applies: Huh7 HCV replicon luciferase reporter, 48 h; higher = more signal.
In assay [13] the target is Left-right determination factor 2 (Homo sapiens) (UniProt O00292). The assay is described as follows: small molecules binding LEFTY2 protein – biochemical, small-molecule microarray, 635 nm fluorescence scan, primary screen (AID 1110). The following applies: higher = more signal.
Assay [14] has as its target Calmodulin-1 (Homo sapiens) (UniProt P0DP23). The assay is described as follows: small molecules binding calmodulin-1 with EGTA – biochemical, small-molecule microarray, Cy5-labelled CALM1, profiling panel (AID 1111).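 Also: labelled calmodulin applied in Tris saline Tween buffer holding calcium plus EGTA and DTT.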 The following applies: Cy5-CALM1 binding fluorescence, higher = more signal.
Assay [15] has the same target. Description: small molecules binding Ca-loaded calmodulin-1 – biochemical, small-molecule microarray, Cy5-labelled CALM1, plus calcium, artefact control for SMM control-protein annotation, profiling panel (AID 1112).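 Also: score merges spot fluorescence with signal to noise from triplicate slides.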 The following applies: Cy5-CALM1 binding fluorescence, higher = more signal.
Assay [16] is described as follows: probe aWnt5a binding to arrayed compounds – biochemical, biotinylated probe, 635/667 nm fluorescence, primary screen (AID 1113).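 Also: score merges 667 nm fluorescence intensity with signal-to-noise per printed feature.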 The following applies: small-molecule microarray, higher = more signal.
A short description of assay [17]: probe aShh binding to arrayed compounds – biochemical, biotinylated probe, 635/667 nm fluorescence, primary screen (AID 1114).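 Also: probe is biotin-labelled aShh protein from a stem cell growth factor screen; measures binding of labelled protein to compounds printed on the slide; score merges feature fluorescence at 667 nm with signal-to-noise.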 The following applies: small-molecule microarray, higher = more signal.
The nature of assay [18]: probe aNog binding to arrayed compounds – biochemical, biotinylated probe, 635/667 nm fluorescence, primary screen (AID 1115).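 Also: probe is biotinylated aNog protein used at 0.15 µg/mL for 1 h at 4 C; z-score combines 667 nm fluorescence of each spot with its signal to noise.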 The following applies: small-molecule microarray, higher = more signal.
In assay [19] the target is Torsin-1A-interacting protein 1 (Homo sapiens) (UniProt Q5JTV8). The assay is described as follows: compound microarray binding of lysate hLAP1 – cell lysate, small-molecule microarray, COS7 lysate, 635/667 nm fluorescence, primary screen (AID 1116). The following applies: 635 nm fluorescence, higher = more signal.
The target of assay [20] is Alpha-bungarotoxin (Bungarus multicinctus) (UniProt P60615). The assay is described as follows: compounds binding labelled alpha-BTX control protein – biochemical, small-molecule microarray, Alexa647 label, 635/667 nm fluorescence, artefact control for SMM control protein annotation, profiling panel (AID 1117). The following applies: alpha-BTX-A647 binding fluorescence, higher = more signal.

The source made the active and inactive calls.

Alpha-bungarotoxin (Bungarus multicinctus), sequence (P60615 whole entry, looked up): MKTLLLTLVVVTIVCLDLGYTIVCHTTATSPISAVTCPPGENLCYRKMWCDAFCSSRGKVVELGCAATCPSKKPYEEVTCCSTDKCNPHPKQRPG
Fibroblast growth factor 10 (Homo sapiens), sequence (O15520 whole entry, looked up): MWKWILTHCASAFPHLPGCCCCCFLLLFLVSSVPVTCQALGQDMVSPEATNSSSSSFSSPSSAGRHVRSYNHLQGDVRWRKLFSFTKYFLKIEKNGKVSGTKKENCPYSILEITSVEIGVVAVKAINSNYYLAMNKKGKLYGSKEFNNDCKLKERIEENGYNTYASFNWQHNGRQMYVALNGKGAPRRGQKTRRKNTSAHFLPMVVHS
Left-right determination factor 2 (Homo sapiens), sequence (O00292 whole entry, looked up): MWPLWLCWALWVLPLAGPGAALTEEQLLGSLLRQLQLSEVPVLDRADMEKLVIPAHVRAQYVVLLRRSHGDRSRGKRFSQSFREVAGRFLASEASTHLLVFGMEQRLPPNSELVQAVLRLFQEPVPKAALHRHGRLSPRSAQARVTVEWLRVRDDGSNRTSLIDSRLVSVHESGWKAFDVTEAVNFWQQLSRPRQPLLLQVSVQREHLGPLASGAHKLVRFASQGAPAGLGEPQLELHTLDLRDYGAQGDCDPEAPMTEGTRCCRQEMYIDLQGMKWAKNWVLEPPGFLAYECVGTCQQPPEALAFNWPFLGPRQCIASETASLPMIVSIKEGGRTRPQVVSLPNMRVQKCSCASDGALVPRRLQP
Torsin-1A-interacting protein 1 (Homo sapiens), sequence (Q5JTV8 whole entry, looked up): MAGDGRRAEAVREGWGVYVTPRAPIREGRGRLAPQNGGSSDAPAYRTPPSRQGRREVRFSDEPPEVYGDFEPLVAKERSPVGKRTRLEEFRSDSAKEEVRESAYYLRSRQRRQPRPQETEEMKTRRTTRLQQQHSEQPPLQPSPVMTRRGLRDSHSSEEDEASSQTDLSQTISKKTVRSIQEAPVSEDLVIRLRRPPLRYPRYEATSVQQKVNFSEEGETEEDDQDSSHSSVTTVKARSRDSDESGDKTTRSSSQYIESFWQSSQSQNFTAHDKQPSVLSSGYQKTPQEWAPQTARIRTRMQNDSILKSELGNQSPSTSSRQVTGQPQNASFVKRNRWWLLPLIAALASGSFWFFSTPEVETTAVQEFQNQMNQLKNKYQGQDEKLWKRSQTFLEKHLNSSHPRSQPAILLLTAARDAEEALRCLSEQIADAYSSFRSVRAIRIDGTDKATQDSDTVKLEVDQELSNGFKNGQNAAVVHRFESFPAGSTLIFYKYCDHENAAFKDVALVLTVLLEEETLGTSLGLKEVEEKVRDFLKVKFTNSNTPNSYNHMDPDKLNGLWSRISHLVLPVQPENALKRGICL
Dickkopf-related protein 1 (Homo sapiens), sequence (O94907 whole entry, looked up): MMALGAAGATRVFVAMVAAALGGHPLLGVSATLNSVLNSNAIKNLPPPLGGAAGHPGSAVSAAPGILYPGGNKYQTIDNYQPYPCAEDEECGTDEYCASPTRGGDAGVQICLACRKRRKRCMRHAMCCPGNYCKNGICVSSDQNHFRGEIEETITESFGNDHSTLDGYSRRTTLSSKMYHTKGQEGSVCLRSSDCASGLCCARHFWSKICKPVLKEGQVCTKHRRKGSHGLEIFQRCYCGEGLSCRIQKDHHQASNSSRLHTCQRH
Follistatin-related protein 3 (Homo sapiens), sequence (O95633 whole entry, looked up): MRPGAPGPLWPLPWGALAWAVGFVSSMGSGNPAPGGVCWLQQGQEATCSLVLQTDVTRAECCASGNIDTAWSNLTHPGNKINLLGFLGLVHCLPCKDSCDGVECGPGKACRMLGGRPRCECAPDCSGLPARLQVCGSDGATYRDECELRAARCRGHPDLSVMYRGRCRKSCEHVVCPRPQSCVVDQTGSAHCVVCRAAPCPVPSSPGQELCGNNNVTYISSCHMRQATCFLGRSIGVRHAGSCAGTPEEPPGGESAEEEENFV
Epidermal growth factor receptor (Homo sapiens), sequence (P00533 whole entry, looked up): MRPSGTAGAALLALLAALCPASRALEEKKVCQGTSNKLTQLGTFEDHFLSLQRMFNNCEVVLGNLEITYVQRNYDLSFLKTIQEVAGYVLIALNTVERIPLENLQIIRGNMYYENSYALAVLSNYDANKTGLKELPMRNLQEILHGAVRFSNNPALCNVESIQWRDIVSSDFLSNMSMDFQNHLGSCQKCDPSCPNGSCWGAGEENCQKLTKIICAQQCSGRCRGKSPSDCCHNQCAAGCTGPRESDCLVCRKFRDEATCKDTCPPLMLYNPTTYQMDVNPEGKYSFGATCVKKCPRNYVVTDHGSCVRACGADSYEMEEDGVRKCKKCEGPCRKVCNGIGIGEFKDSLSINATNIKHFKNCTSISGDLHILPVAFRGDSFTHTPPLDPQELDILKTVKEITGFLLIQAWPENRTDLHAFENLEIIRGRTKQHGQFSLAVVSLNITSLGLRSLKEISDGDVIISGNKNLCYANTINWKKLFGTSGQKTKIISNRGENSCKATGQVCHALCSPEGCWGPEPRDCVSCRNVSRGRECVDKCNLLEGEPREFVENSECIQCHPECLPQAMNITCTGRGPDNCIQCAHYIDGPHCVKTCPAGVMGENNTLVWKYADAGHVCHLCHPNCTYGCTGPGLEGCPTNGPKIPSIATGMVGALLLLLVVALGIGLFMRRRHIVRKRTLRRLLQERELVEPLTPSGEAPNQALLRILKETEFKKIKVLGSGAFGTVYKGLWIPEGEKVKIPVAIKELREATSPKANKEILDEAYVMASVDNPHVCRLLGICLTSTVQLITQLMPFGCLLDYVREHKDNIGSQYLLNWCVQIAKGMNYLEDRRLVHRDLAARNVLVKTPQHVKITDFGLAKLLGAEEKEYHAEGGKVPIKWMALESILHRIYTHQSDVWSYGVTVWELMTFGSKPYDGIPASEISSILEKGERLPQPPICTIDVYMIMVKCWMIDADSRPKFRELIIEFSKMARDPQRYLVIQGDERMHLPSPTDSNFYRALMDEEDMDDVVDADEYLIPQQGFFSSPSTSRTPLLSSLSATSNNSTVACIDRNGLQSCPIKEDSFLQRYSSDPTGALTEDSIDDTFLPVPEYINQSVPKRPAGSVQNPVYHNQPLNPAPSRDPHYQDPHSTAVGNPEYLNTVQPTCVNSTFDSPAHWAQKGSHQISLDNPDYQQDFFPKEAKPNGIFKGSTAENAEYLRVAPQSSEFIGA

In the case of `[N-]=[N+]=Nc1ccccc1C[C@]1(C(=O)O)N=C(c2ccc(OCCCO)cc2)O[C@H]1c1ccccc1N=[N+]=[N-]`, the composite z-score in [1] is 0.944; in [2], 1.06; in [3] it was 1.12; in assay [5] it was 0.445; in assay [6] it was 1.06; in [7] it was 0.342. Moreover, the composite z-score in assay [8] is 0.546; in assay [9], -0.0824; in [10], 0.884; in assay [11], 0.99; in assay [13], 0.282; in assay [14], 2.1. Besides, the composite z-score was 0.923 in assay [15]; 0.0859 in [16]; -0.0263 in assay [17]; 2 in [18]; 1.5 in [19]; 1.22 in assay [20]. The z-score in assay [4] was -1.55 (inactive); in [12], -1.02.

With `CCc1cccc(NC(=O)O[C@H]2[C@H](OC(=O)Nc3ccccc3)[C@H](OC(=O)Nc3ccccc3)[C@@H](OC)O[C@@H]2CO)c1`, the composite z-score in [1] is 1.41; in [2], 0.22; in [3], 0.55; in [5], 1.51; in [6], 1.24; in assay [7], -0.0045. The composite z-score was 0.833 in assay [8]; -0.186 in [9]; 0.444 in assay [10]; 1.44 in assay [11]; 0.0274 in assay [13]; 1.26 in assay [14]. Besides, the composite z-score in assay [15] was -0.101; in assay [16], -0.0006; in assay [17], 0.23; in [18], 1.11; in [19] it was 1.03; in assay [20] it was 0.0456. Besides, the z-score in [4] is -0.376 (inactive); in [12], -3.86.

For `CC(C)c1ccc(NN2C(C(O)Cc3ccccc3)C=CC3C(=O)N(c4ccccc4)C(=O)C32)cc1` (stereo not given), the composite z-score in assay [1] turned out to be 0.587; in assay [2], 0.655; in assay [3], 0.811; in assay [5], 0.932; in [6] it was 1.04; in [7], 0.399. For the same compound, the composite z-score was 1.26 in assay [8]; 0.241 in assay [9]; -0.323 in assay [10]; 1.33 in [11]; 0.126 in [13]; 2.05 in assay [14]. The composite z-score in assay [15] is 0.744; in assay [16] it was -0.0819; in assay [17], 0.23; in assay [18] it was 1.53; in [19], 0.98; in assay [20], 1.06. In addition, the values for the z-score in [4] and in assay [12] were -0.469 (inactive) and 0.843, respectively.

Regarding `CCOC(=O)C1=CCN(S(=O)(=O)c2ccc(C)cc2)C1c1ccccc1` (stereo not given), the composite z-score in [1] was 0.494; in assay [2] it was 0.129; in [3], 0.221; in [5], 1.19; in assay [6], 0.509; in assay [7] it was 0.204. In addition, the composite z-score in [8] was 0.493; in [9], 0.22; in [10], 0.867; in assay [11] it was 0.666; in assay [13], 0.564; in assay [14], -0.263. The composite z-score in [15] is -0.197; in [16], -0.0346; in assay [17], 0.0204; in assay [18] it was 0.46; in assay [19], 0.553; in assay [20], 0.848. Also, the z-score in assay [4] is -0.377 (inactive); in assay [12] it was -3.27.

With `COc1cc2c(cc1O)C(c1ccc(CN3CCCC3)cc1)N(C)CC2` (stereo not given), the composite z-score in assay [1] is 0.232; in assay [2], -0.0829; in assay [3], -0.275; in [5] it was 0.167; in assay [6] it was -1.27; in assay [7] it was -0.419. Further, the composite z-score in assay [8] was -0.567; in assay [9], -0.622; in [10], -0.172; in assay [11], -1.7; in assay [13] it was 0.351; in [14] it was 0.571. The composite z-score in [15] was 0.673; in [16] it was -0.173; in [17], -0.359; in assay [18] it was 0.452; in [19], -0.862; in [20] it was 0.0735. In addition, the values for the z-score in [4] and in [12] were -0.00442 (inactive) and -1.02, respectively.
